# GLP-1R inv ag: acts as inverse agonist at human GLP-1 receptor; HEK293 GLP-1R CRE-luciferase, luminescence, 24 h; GLP-1R form is constitutively active; Potency, µM (highest dose often 38.3 µM), for the others: at the top dose activity change, negative = inhibition, hits mostly inhibitors; hit rate 1.6% among 410,000; AID 624417; note: % is set by controls: 0 for no effect and ±100 for the full control effect; nearly all actives have a fitted effect of over 55% in size
# Target sequence (P43220 whole entry, looked up): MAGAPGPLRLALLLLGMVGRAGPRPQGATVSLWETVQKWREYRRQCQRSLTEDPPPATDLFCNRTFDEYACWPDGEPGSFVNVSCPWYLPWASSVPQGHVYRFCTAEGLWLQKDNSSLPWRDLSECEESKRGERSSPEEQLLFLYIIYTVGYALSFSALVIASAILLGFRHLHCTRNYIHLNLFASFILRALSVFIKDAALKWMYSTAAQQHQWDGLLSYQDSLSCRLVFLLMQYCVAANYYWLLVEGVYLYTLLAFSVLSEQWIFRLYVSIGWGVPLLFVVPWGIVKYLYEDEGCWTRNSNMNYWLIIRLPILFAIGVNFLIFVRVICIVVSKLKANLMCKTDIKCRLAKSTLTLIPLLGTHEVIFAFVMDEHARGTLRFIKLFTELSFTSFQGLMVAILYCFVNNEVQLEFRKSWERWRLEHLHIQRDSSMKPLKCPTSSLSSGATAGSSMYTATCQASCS
#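 Assay principle: reduced luminescence from a cAMP-responsive reporter in HEK293 cells co-expressing a constitutively active GLP-1R. Conditions: 24 hr compound incubation, 37 deg C, 5% CO2.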
# HEK293 tox: cytotoxicity in counter-screen for GLP-1R inverse agonists | AID 624418 | hit rate 0.13% among 410,000 | HEK293 cAMP-luciferase reporter cells, luminescence, 24 h | Potency, µM (series often up to 38.3 µM), for the others: top-dose activity change, negative = inhibition, actives largely listed as inhibitors;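 note: loss of luciferase light is scored as toxicity; % is set by controls: 0 for no effect and ±100 for the full control effect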
#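 Quantitative HTS format, 1536 wells, 200 cells/uL seeded. Compounds: 23 nL, 24 h, 37 °C. Detection: luciferase reagent, luminescence at 12 min RT; decreased signal taken as cytotoxic.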
# GLP-1R agonist: activates the human GLP-1 receptor. hit rate 0.007% among 380,000. Potency, µM (highest dose often 45.6 µM), for the others: at the highest dose activation, usual class: activators. HEK293 GLP-1R CRE-luciferase, luminescence, 4-6 h; cells express a hypersensitive GLP-1R form. P43220. AID 624172; note: % of control where 0% means no effect
# * = called active by the depositor; ? = inconclusive; / = no result given; [ ] = dose if it differs, or a comment. Most compounds without a hit are left out; they make up all but 1.7% or so of the library. Calls come from the whole dose curve; as a rule, active = well fitted curve in the direction sought with a large enough effect; inconclusive = small, poorly fitted or top-dose-only effect, or another doubt; inactive = no such curve, though single readings can be large; an effect the other way counts as inactive or inconclusive. Potency is the fitted concentration of half-maximal effect.
SMILES,GLP-1R inv ag,HEK293 tox,GLP-1R agonist
O=C(CN(Cc1ccccc1)S(=O)(=O)c1ccc(Br)cc1)NCc1ccco1,7.94µM*,2.4%,1.2%
CCc1ccccc1Nc1cc(C(=O)NCc2ccc(C)cc2)c2ccccc2n1,?,2.8%,/
Oc1ccc(NCc2ccc(OCc3ccccc3)cc2)cc1,134.7%,?,23.8%
N#C/C(N=Nc1ccccc1O)=N\Nc1ccccc1O,?,10µM*,-16.8%
CC(=O)N1CCCc2cc(S(=O)(=O)N3CCC(C(=O)NCCC(C)C)CC3)ccc21,0.1%,-9.2%,/
O=C(NCC1CCCCC1)c1ccc2nc([C@@H]3O[C@H](CO)[C@@H](O)[C@H]3O)[nH]c2c1,-3.5%,0.2%,-1.5%
COc1ccc(NC(=O)[C@H](Cc2c[nH]c3ccccc23)NC(=O)[C@@H]2Cc3ccccc3CN2)cc1,5.62µM*,-10.2%,0.5%
CC1=CC(C)(C)n2c(O)c(N=NC(N)=S)c3c(C)ccc1c32,-5.8%,7.0%[1.53 µM],0.2%
CC1NC(=O)c2cccnc2-n2c1nc1cc(F)c(F)cc1c2=O (stereo not given),25.4%,4.7%,-2.6%
CCOc1ccc(/C=C/C(O)=C2/C(=O)N(C)C3(C)CC2c2ccccc2O3)cc1OC (stereo not given),3.16µM*,-5.2%,9.9%
Cc1cccc(CSCCNC(=O)Nc2ccccc2)c1,?,-19.9%,-2.9%
Cc1cc2c(cc1S(=O)(=O)Nc1cccc(C(F)(F)F)c1)OCCN2C,-25.0%,1.1%,/
S=c1nc2ccccc2c2nc(-c3ccccc3Cl)[nH]n12,?,-48.2%,-4.8%
CCCCCCCCCCCC[n+]1ccc2ccccc2c1,/,/,-2.6%
CCn1c(SCC(=O)c2cc(C)n(-c3ccc(C(=O)OC)cc3)c2C)nnc1-c1cccnc1,11.2µM*,-14.3%,-1.8%
Cc1ccc(CSCCNC(=O)CCSc2ccccc2)cc1,10µM*,11.0%,0.7%
CCSC(=O)N1c2ccc(OC)cc2C=CC1C#N (stereo not given),-74.8%,?,22.1%
CC(C)CN(CC(C)C)C(=O)c1cccc(S(=O)(=O)N2CCc3ccccc32)c1,?,?,6.0%
O=C(Nc1ccccc1OCc1ccccc1)c1ccccc1Br,10µM*,24.1%,16.6%
CC(C)N(CC#CCC(O)(c1ccccc1)c1ccccc1)CCO,10µM*,-13.7%,-0.7%
CCc1nnc(SCc2nc(-c3ccc(OC)c(OC)c3)oc2C)c2cc3sc(C)cc3n12,14.1%,3.4%,/
Cc1ccc(Nc2nc(-c3ccc(S(=O)(=O)N4CCCC4)cc3)cs2)cc1C,?,-32.9%,2.6%
CN(C)CCCNC(=O)/C=C/c1ccc2c(c1)OCO2,2.1%,1.5%[1.53 µM],-6.2%
CCOC(=O)C1CCCN(C(=O)Cc2c(C(=O)O)[nH]c3ccccc23)C1 (stereo not given),-34.0%,-4.4%,-4.4%
CCCCCCn1ccc(=N)cc1,?,-25.8%,-1.4%
SMILES,GLP-1R inv ag,HEK293 tox,GLP-1R agonist
CN(Cc1cn(Cc2cccc(C(F)(F)F)c2)nn1)C1CN(Cc2cn(Cc3cccc(C(F)(F)F)c3)nn2)S(=O)(=O)C1 (stereo not given),-7.3%,-17.0%,4.2%
Cc1n[nH]c(C)c1S(=O)(=O)N(CC(=O)NCc1ccccc1Cl)c1ccc(C(C)C)cc1,10µM*,-14.5%,-5.9%
COc1ccc(F)cc1-c1cc(C(=O)NCc2ccccc2)[nH]n1,-15.4%,1.1%,-7.3%
Cc1ccc(CNCc2c(C(=O)O)n(Cc3ccc(C)cc3)c3cc(C)ccc23)cc1,?,?,-6.3%
CNC[C@@H]1Oc2cc(Br)ccc2S(=O)(=O)N([C@@H](C)CO)C[C@H]1C,-2.3%,4.1%,12.8%
CCc1ccccc1-n1nnc(-c2nsc(NC(=O)c3ccc(C)c(C)c3)n2)c1C,1.12µM*,0.2%,/
CC(C)c1ccc(CNc2nc(-c3ccco3)nn2S(=O)(=O)c2ccc(F)cc2)cc1,?,5.4%,/
COC(=O)N/N=C/c1cn(Cc2ccccc2F)c2ccccc12,?,0.6%,5.5%
Cc1ccc(N2C(=O)CCSC23C(=O)N(Cc2ccccc2)c2ccccc23)cc1 (stereo not given),5.3%,0.2%,/
Cc1ccc(OCC(=O)Nc2cccc(S(=O)(=O)N3CCCCCC3)c2)c([N+](=O)[O-])n1,2.9%,0.6%,12.6%
O=[N+]([O-])c1cccc(C2NCC(c3ccccc3Cl)c3c2[nH]c2ccccc32)c1 (stereo not given),?,-2.7%[7.66 µM],-4.8%
COc1cc(NS(=O)(=O)c2ccc(NC(=O)COc3ccc(Cl)cc3Cl)cc2)nc(OC)n1,-0.5%,0.3%,/
CCc1sc(C(=O)Nc2nc(C)cs2)cc1C,10µM*,?,3.6%
O=C(NCCCN1CCCC1)c1ccc2c(c1)N(Cc1ccccc1F)C(=O)c1ccccc1S2=O (stereo not given),8.91µM*,-1.1%,-0.3%
CCOC(=O)C1=CCC2C(=O)N(C)C(=O)C12 (stereo not given),11.1%,-21.5%,1.3%
O=C(COC(=O)c1cc(Br)ccc1O)NC12CC3CC(CC(C3)C1)C2,-9.7%,-0.2%,5.5%
COc1ccc(-n2cc(CNCCc3ncc(C)[nH]3)c(-c3ccccc3Cl)n2)cc1,?,-2.4%,6.3%
Cc1ccc(NC(=S)N2CCC(c3ccc(C)cc3)C2)cc1 (stereo not given),?,-26.2%,19.5%
CCN(Cc1ccccc1)C(=O)c1ccc(CS(=O)c2ccccc2C)o1 (stereo not given),10µM*,-6.1%,-1.3%
COc1ccc(OC)c(Nc2ncnc3c2nc2n3CCCC2)c1,4.8%,-0.1%,/
COc1ccc(-c2csc(C(C)(O)c3cccnc3)n2)cc1 (stereo not given),-15.2%,-4.0%,-3.7%
CN(C)CCN(C(=O)c1ccc(S(=O)(=O)N2CCCC2)cc1)c1nc2ccc(Br)cc2s1,5.62µM*,62.3%,-4.2%
CC(NC(=O)CSc1nc2ccc(N)cc2s1)c1ccccc1 (stereo not given),?,26.2%,9.3%
S=c1nc2ccccc2c2nc(-c3ccccc3)[nH]n12,?,0.891µM*,-3.0%
CCC(CCCO)CCC[C@H](C)CCC1OCCO1 (stereo not given in full),8.91µM*,17.1%,-2.6%
SMILES,GLP-1R inv ag,HEK293 tox,GLP-1R agonist
CCC(=O)NNC(=O)c1cc(COc2cc(Cl)cc(Cl)c2)on1,-18.1%,-1.7%,-0.3%
O=S(=O)(c1ccc(SCc2ccccc2F)nc1)N1CCCC1,?,-2.9%,16.6%
CCCn1c(SC(C)C(=O)NCC2CCCO2)nc2sc3c(c2c1=O)CCC3 (stereo not given),-17.4%,-23.7%,14.1%
CNc1sc(C(=O)c2cccs2)c(N)c1-c1nc2ccccc2s1,?,?,3.3%
Cc1ccc(S(=O)(=O)N2CCCC2C(=O)Nc2ccc(Br)cc2)cc1 (stereo not given),?,-10.0%,/
CC(C)n1nnnc1SCC(=O)Nc1ccccc1F,12.2%,9.3%,7.0%
